Data on 4 molecules can be found in PubChem BioAssay (EPA / NIEHS).

Records with an inconclusive call do not appear. Activity calls are given as the source filed them. Rule for the calls, unless noted: active = hit-call score of the fitted dose curve at least 0.9, where 1 is the maximum; inactive = score below 0.9.

Test [1] addresses Paired box protein Pax-6 (Homo sapiens) (UniProt P26367). Kind of test: ATG_Pax6_CIS: Attagene CIS-FACTORIAL HepG2 Assay for human Paired Box 6 (PAX6) (AID 2282956). The conditions noted are these: HepG2 CIS-FACTORIAL PAX6 reporter transcription, RNA readout; actives raise or lower the signal. In a few lines: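 HepG2 cells transiently transfected with cis-promoter-driven multiplexed reporter units sensing endogenous transcription factor activity; 24 h chemical exposure. Reporter mRNA quantified by RT-PCR, 6-FAM labelling, HpaI digestion and capillary electrophoresis; bidirectional fit versus DMSO baseline.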

A short description of test [2]: ATG_PXRE_CIS: Attagene CIS-FACTORIAL HepG2 Assay for human Pregnane X Receptor Element (PXRE) (AID 2282957). The following applies: HepG2 Attagene CIS-FACTORIAL PXRE reporter, mRNA; actives raise or lower the signal. In a few lines:
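Transfect HepG2 with MRTUs (cis promoter elements); dose chemical, incubate 24 h; isolate RNA, RT with oligo(dT), PCR, 6-FAM label, HpaI cut, CE. Gain/loss fit vs DMSO.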

A short description of test [3]: ATG_PPRE_CIS: Attagene CIS-FACTORIAL HepG2 Assay for human Peroxisome Proliferator-activated Response Element (PPRE) (AID 2282958). The conditions noted are these: HepG2 PPRE cis-element reporter, Attagene transcription factor profiling; actives raise or lower the signal. Put shortly:
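HepG2 cells are transiently transfected with multiplexed cis-promoter reporter units to report endogenous PPAR activity. After 24 h dosing, reporter mRNA is read by RT-PCR and capillary electrophoresis. Fitting is bidirectional against DMSO.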

A short description of test [4]: ATG_RORE_CIS: Attagene CIS-FACTORIAL HepG2 Assay for human RAR-related Orphan Receptor Element (RORE) (AID 2282959). The following applies: HepG2 Attagene cis-factorial RORE reporter, mRNA; actives raise or lower the signal. In a few lines:
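HepG2 cells carrying transiently transfected cis-regulated reporter units; RORE-driven reporter mRNA quantified 24 h post-dosing by RT-PCR, 6-FAM primer extension, HpaI digestion and capillary electrophoresis. Bidirectional fit versus DMSO.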

Test [5] is described as follows: ATG_Sox_CIS: Attagene CIS-FACTORIAL HepG2 Assay for human SRY-box transcription factor (SOX) (AID 2282960). The following applies: HepG2 Attagene cis-factorial SOX reporter, mRNA; actives raise or lower the signal. Put shortly: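 HepG2 cells transiently transfected with multiple cis-regulated reporter units, then dosed for 24 h. Reporter mRNA quantified by RT-PCR, fluorescent labelling, HpaI digestion and capillary electrophoresis; bidirectional fit versus DMSO.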

In test [6] the target is Transcription factor Sp1 (Homo sapiens) (UniProt P08047). Kind of test: ATG_Sp1_CIS: Attagene CIS-FACTORIAL HepG2 Assay for human Specificity Protein 1 (Sp1) (AID 2282961). The conditions noted are these: HepG2 Sp1 cis-reporter transcription, actives raise or lower the signal. Put shortly:
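HepG2 cells transiently transfected with multiplexed cis-regulated reporter constructs, chemical exposure 24 h. Reporter mRNA quantified by RT-PCR with capillary electrophoresis; bidirectional fit relative to DMSO.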

Test [7] in a line: ATG_SREBP_CIS: Attagene CIS-FACTORIAL HepG2 Assay for human Sterol Regulatory Element Binding (SREBP) (AID 2282962). The conditions noted are these: HepG2 Attagene cis-factorial SREBP reporter, mRNA; actives raise or lower the signal. In a few lines: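 HepG2 cells transiently transfected with multiplexed cis-promoter reporter units sensing endogenous transcription factors; reporter mRNA measured 24 h after dosing by RT-PCR, 6-FAM labeling, HpaI digestion and capillary electrophoresis. Bidirectional fit versus DMSO.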

The target in test [8] is Signal transducer and activator of transcription 3 (Homo sapiens) (UniProt P40763). The test is described as follows: ATG_STAT3_CIS: Attagene CIS-FACTORIAL HepG2 Assay for human Signal Transducer and Activator of Transcription 3 (STAT3) (AID 2282963). The following applies: HepG2, Attagene cis-factorial STAT3 reporter transcription; actives raise or lower the signal. In a few lines: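 Endogenous STAT3-responsive cis-element activity was read in transiently transfected HepG2 cells after 24 h treatment. Reporter transcripts were quantified via RT-PCR and capillary electrophoresis, with DMSO as negative control and bidirectional curve fitting.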
Chain of Signal transducer and activator of transcription 3 (Homo sapiens) (P40763 whole entry, looked up): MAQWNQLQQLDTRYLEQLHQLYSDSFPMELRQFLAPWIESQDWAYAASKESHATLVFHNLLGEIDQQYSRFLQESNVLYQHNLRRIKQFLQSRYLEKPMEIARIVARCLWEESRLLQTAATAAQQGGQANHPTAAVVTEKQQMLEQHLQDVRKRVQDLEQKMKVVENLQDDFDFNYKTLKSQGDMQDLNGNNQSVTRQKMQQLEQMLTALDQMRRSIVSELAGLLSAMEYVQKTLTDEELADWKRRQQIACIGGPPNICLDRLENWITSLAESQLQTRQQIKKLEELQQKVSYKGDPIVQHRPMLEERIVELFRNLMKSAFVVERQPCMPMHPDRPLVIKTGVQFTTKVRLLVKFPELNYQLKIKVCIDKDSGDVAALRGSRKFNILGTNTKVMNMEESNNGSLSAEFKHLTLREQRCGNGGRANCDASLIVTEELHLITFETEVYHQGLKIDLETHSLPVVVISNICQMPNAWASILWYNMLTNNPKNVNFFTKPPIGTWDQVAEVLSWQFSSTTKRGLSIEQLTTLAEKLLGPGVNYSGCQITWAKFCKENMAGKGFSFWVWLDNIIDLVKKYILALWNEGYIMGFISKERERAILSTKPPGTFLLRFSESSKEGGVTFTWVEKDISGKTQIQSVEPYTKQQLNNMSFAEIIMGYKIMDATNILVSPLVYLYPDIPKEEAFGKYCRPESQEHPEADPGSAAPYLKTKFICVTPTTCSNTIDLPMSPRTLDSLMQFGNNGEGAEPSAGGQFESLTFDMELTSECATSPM

Test [9] is described as follows: ATG_TA_CIS: Attagene CIS-FACTORIAL HepG2 Assay for human TA Basal Promoter (AID 2282964). The conditions noted are these: HepG2 Attagene CIS-factorial TA basal promoter reporter; actives raise or lower the signal. Put shortly:
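Fluorescence from labelled RT-PCR reporter fragments, separated by capillary electrophoresis, gives the signal. Cells: HepG2 transiently carrying multiple reporter units, 24 h chemical dosing. Gain or loss relative to DMSO.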

The nature of test [10]: ATG_TCF_b_cat_CIS: Attagene CIS-FACTORIAL HepG2 Assay for human T-Cell-Factor with beta-catenin (TCF/b-cat) (AID 2282965). The conditions noted are these: HepG2 TCF/beta-catenin cis-reporter transcription, actives raise or lower the signal. Put shortly: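 Endogenous TCF/LEF activity read as reporter transcript level via RT-PCR and capillary electrophoresis fluorescence in transfected HepG2, 24 h exposure; gain or loss of signal fitted against DMSO controls.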

Test [11] is described as follows: ATG_TAL_CIS: Attagene CIS-FACTORIAL HepG2 Assay for human TAL Basal Promoter (AID 2282966).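 Note: background control endpoint measuring basal TAL promoter reporter mRNA not a specific factor.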 The following applies: HepG2 Attagene cis-factorial TAL promoter reporter; actives raise or lower the signal. Put shortly:
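Fluorescence of labelled reporter cDNA fragments, resolved by capillary electrophoresis, gave the readout. Human HepG2 liver cells carried transiently transfected cis-element reporter units and were treated for 24 hours; activity was fitted bidirectionally against DMSO.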

The nature of test [12]: ATG_TGFb_CIS: Attagene CIS-FACTORIAL HepG2 Assay for human Transforming Growth Factor (TGF) (AID 2282967). The conditions noted are these: HepG2 Attagene CIS TGFb reporter, mRNA transcription; actives raise or lower the signal. Put shortly: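 Bidirectional fitting relative to DMSO gave the endpoint. Underlying data: reporter mRNA from HepG2 cells carrying transiently transfected cis-regulated reporter constructs, harvested 24 h after dosing and analyzed by RT-PCR and capillary electrophoresis.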

A short description of test [13]: ATG_VDRE_CIS: Attagene CIS-FACTORIAL HepG2 Assay for human Vitamin D Receptor Element (VDRE) (AID 2282968). The conditions noted are these: HepG2 VDRE cis-reporter transcription, actives raise or lower the signal. Put shortly: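 Reporter mRNA induction, quantified by capillary electrophoresis of fluorescently labelled RT-PCR products, was read 24 h after dosing HepG2 cells carrying transiently transfected cis-regulated reporter units; gain or loss relative to DMSO.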

In test [14] the target is Nuclear receptor subfamily 1 group I member 3 (Homo sapiens) (UniProt Q14994). Kind of test: ATG_CAR_TRANS: Attagene TRANS-FACTORIAL HepG2 Assay for human Constitutive Androstane Receptor (CAR) (AID 2282969; active = hit-call score of the fitted dose curve at least 0.9, where 1 is the maximum;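 note: activators raise reporter mRNA above DMSO so AC50 marks induction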). The conditions noted are these: HepG2 Attagene TRANS-FACTORIAL CAR reporter. Put shortly:
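Readout is reporter mRNA induction, quantified by fluorescent primer extension and capillary electrophoresis after RT-PCR. Cells were HepG2 transiently carrying chimeric NR-Gal4 constructs with GAL4-UAS reporters, treated for 24 h; activity scored upward from DMSO.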

Test [15] addresses Estrogen receptor (Homo sapiens) (UniProt P03372). Kind of test: ATG_ERa_TRANS: Attagene TRANS-FACTORIAL HepG2 Assay for human Estrogen Receptor alpha (ERa) (AID 2282970; active = hit-call score of the fitted dose curve at least 0.9, where 1 is the maximum). The following applies: HepG2 Attagene TRANS ERa GAL4 reporter, mRNA. In a few lines: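 Human liver HepG2, transient transfection of multiple GAL4-UAS reporter units; TRANS format (exogenous NR-Gal4 chimera). 24 h dosing. Readout: reporter mRNA, RT-PCR, 6-FAM primer extension, HpaI digest, capillary electrophoresis. Positive direction vs DMSO.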

In test [16] the target is Steroid hormone receptor ERR1 (Homo sapiens) (UniProt P11474). Kind of test: ATG_ERRa_TRANS: Attagene TRANS-FACTORIAL HepG2 Assay for human Estrogen-Related Receptor alpha (ERRa) (AID 2282971; active = hit-call score of the fitted dose curve at least 0.9, where 1 is the maximum). The following applies: HepG2 Attagene TRANS reporter, ERRa transactivation. In a few lines: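 Reporter transcript induction was quantified by RT-PCR and capillary electrophoresis of FAM-labelled, HpaI-cut products after 24 h treatment of HepG2 cells carrying transiently transfected GAL4-UAS reporter units and an exogenous ERRa-Gal4 fusion; activity scored as increase over DMSO.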
Chain of Steroid hormone receptor ERR1 (Homo sapiens) (P11474 whole entry, looked up, the tested form may be a part): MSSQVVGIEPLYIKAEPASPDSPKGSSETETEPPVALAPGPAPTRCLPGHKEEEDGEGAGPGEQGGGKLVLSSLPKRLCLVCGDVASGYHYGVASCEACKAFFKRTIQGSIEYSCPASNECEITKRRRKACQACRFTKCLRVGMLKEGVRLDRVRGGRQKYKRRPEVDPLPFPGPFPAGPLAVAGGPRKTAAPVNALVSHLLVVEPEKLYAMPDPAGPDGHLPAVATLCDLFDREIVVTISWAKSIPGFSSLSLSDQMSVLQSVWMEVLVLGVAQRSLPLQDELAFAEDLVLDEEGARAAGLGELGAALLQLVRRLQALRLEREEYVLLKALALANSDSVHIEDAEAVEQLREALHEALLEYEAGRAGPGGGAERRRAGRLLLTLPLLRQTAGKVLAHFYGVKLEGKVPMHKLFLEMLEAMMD

Test [17] addresses X-box-binding protein 1 (Homo sapiens) (UniProt P17861). The test is described as follows: ATG_Xbp1_CIS: Attagene CIS-FACTORIAL HepG2 Assay for human X-box Binding Protein 1 (XBP1) (AID 2282972). The following applies: HepG2 XBP1 cis-element reporter, Attagene multiplex; actives raise or lower the signal. Put shortly:
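HepG2 cells transiently transfected with multiple cis-element reporter units report endogenous TF activity; 24 h exposure, then reporter mRNA measured by RT-PCR, 6-FAM labelling, HpaI digestion and capillary electrophoresis. Bidirectional fitting versus DMSO.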

Test [18] addresses Androgen receptor (Homo sapiens) (UniProt P10275). Kind of test: ATG_AR_TRANS: Attagene TRANS-FACTORIAL HepG2 Assay for human Androgen Receptor (AR) (AID 2282973; active = hit-call score of the fitted dose curve at least 0.9, where 1 is the maximum). The following applies: HepG2 Attagene TRANS-FACTORIAL AR reporter transcription. In a few lines: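 Steps: transfect HepG2 with multiple GAL4-UAS reporter transcription units (TRANS format, exogenous NR-Gal4 protein); dose 24 h; isolate RNA, reverse-transcribe, PCR-amplify, FAM-label, HpaI-digest; resolve by capillary electrophoresis. Positive direction vs DMSO.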

Test [19] in a line: ATG_M_19_TRANS: Attagene TRANS-FACTORIAL HepG2 Assay for M19 Transcription Factor (Internal Marker) (AID 2282974; active = hit-call score of the fitted dose curve at least 0.9, where 1 is the maximum). The conditions noted are these: HepG2 Attagene TRANS-FACTORIAL M19 internal marker reporter. In a few lines:
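HepG2 transiently transfected with GAL4-UAS multiplex reporter constructs, exposed 24 h; reporter RNA quantified by RT-PCR, 6-FAM labeling, HpaI digestion and capillary electrophoresis; internal background marker fitted upward versus DMSO.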

A short description of test [20]: ATG_PBREM_CIS: Attagene CIS-FACTORIAL HepG2 Assay for human Phenobarbital-responsive Enhancer Module (PBREM) (AID 2282955). The following applies: HepG2 PBREM cis-reporter, Attagene multiplexed transcription; actives raise or lower the signal. Put shortly: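 HepG2 cells transiently transfected with multiple cis-regulated reporter units measure endogenous transcription factor activity; 24 h compound exposure. Reporter mRNA quantified by RT-PCR, fluorescent labelling, HpaI digestion and capillary electrophoresis; bidirectional fit versus DMSO.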

Chain of Estrogen receptor (Homo sapiens) (P03372 whole entry, looked up, the tested form may be a part): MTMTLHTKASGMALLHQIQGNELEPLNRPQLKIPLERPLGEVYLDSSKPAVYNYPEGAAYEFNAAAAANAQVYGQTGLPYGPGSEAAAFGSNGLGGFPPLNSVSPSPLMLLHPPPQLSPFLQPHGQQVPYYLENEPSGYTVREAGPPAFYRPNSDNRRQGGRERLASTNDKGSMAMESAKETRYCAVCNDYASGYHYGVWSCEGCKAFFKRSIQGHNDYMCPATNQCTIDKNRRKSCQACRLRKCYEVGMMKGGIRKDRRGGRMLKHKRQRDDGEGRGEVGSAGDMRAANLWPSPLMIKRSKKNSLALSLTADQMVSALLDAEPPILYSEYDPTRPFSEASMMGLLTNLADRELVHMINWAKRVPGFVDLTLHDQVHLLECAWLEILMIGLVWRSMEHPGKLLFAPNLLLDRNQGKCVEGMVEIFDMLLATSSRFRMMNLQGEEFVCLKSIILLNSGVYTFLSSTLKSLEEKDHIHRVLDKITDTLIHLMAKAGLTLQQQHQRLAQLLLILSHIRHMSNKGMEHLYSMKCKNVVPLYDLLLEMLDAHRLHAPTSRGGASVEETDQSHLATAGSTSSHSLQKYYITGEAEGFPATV
Chain of Transcription factor Sp1 (Homo sapiens) (P08047 whole entry, looked up): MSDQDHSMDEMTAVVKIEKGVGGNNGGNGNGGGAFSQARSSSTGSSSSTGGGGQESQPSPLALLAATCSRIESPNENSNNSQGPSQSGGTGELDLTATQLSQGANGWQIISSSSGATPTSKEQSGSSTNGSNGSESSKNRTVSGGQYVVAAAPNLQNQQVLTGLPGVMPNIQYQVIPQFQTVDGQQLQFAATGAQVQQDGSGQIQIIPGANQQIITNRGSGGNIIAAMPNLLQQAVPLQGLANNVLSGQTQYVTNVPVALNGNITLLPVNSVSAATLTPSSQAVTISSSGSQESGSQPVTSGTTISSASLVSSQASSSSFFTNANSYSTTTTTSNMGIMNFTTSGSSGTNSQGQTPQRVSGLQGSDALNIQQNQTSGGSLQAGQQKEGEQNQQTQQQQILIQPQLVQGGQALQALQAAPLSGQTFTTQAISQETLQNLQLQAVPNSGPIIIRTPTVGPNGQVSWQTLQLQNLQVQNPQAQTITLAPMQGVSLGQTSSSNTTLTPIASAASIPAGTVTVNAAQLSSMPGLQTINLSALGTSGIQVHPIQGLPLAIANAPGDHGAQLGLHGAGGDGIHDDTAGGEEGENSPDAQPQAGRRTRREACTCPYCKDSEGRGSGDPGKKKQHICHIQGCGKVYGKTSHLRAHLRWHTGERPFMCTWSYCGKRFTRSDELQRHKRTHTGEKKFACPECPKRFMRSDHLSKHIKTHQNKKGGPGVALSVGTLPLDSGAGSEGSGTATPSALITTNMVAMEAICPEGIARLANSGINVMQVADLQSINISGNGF
Chain of Nuclear receptor subfamily 1 group I member 3 (Homo sapiens) (Q14994 whole entry, looked up, the tested form may be a part): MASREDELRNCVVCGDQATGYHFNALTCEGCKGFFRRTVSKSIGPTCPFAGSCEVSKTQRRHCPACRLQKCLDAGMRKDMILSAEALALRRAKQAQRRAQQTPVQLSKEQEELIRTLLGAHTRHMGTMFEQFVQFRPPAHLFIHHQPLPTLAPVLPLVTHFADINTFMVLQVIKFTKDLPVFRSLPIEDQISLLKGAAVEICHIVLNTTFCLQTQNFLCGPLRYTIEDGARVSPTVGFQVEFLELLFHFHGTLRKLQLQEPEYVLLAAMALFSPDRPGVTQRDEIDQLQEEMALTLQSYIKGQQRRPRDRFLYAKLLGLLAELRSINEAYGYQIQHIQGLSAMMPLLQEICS
Chain of Paired box protein Pax-6 (Homo sapiens) (P26367 whole entry, looked up): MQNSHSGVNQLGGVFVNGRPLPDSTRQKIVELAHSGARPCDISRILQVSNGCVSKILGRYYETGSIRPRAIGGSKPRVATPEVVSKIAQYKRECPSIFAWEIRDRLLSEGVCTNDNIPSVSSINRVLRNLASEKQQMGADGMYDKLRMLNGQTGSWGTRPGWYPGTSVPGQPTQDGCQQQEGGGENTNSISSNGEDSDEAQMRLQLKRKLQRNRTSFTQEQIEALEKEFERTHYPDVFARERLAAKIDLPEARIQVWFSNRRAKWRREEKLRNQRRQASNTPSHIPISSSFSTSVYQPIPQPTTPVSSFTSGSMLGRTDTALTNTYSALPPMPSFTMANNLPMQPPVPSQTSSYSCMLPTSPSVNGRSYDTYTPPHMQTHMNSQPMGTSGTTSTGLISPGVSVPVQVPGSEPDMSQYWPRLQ
Chain of X-box-binding protein 1 (Homo sapiens) (P17861 whole entry, looked up): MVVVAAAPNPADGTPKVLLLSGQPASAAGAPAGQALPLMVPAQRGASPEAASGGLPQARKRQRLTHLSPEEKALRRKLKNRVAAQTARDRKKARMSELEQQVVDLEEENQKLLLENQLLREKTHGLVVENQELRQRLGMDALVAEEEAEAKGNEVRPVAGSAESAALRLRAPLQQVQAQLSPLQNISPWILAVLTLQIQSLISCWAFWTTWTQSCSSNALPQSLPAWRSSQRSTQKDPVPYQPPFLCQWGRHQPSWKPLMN
Chain of Androgen receptor (Homo sapiens) (P10275 whole entry, looked up, the tested form may be a part): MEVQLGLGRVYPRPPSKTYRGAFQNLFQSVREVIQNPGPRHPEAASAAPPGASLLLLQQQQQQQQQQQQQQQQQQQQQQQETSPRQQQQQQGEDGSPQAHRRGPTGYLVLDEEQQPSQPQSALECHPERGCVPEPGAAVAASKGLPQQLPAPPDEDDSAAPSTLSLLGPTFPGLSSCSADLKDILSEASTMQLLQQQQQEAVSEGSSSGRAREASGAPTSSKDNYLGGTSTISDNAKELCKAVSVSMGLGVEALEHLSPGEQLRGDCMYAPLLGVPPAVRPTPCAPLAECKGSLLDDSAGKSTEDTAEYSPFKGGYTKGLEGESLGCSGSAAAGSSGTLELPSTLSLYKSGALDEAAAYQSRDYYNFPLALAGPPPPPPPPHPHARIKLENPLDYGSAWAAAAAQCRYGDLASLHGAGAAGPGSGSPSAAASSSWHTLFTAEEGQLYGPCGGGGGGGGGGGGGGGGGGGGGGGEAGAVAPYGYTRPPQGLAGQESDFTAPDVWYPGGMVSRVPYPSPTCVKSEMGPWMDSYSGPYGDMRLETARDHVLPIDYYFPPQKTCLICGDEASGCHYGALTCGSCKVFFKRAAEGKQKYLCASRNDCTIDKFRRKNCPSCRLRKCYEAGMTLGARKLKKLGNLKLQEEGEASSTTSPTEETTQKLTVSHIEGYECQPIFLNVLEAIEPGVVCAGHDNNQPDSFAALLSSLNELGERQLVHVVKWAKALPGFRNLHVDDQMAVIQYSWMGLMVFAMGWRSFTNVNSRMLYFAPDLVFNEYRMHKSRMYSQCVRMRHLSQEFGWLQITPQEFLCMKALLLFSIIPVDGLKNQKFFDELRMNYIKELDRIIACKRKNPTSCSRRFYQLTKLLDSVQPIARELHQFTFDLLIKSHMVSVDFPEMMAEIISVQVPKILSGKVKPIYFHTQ

In general, AC50 refers to the concentration at which the activity in the assay is half-maximal. As for `COP(N)(=S)OC`, the molecule was classed as inactive in test [1], in test [3], in test [4], in test [5], in test [6] and in [7]. For the same molecule, the molecule was called inactive in [8], in test [9], in test [10], in test [11], in test [12] and in test [13]. The call in test [14], in test [15], in test [16], in test [17], in [18] and in test [19] was inactive. For the same molecule, in test [2], the AC50 is 47 µM (active).
`CCCCC(CC)COC(=O)c1c(Br)c(Br)c(Br)c(Br)c1C(=O)OCC(CC)CCCC` (stereo not given): the result in test [20], in [1], in [3], in test [4], in [6] and in test [7] was inactive. In addition, the molecule was called inactive in [8], in [9], in test [10], in test [11], in test [12] and in test [13]. Further, the outcome in test [15] and in [17] was inactive. The AC50 in [2] is 19.9 µM (active).
Consider `CSC(C)(C)C=NO`, for which the result in test [20], in [1], in [2], in test [3], in [4] and in test [6] was inactive. In addition, the call in [7], in [8], in test [9], in test [10], in test [11] and in [12] was inactive. Moreover, the outcome in test [13], in test [14] and in [17] was inactive.
For the molecule `O=c1[nH]c2ccccc2c(=O)o1`, the call in [1], in test [2], in [3], in test [4], in test [5] and in [6] was inactive. The molecule was classed as inactive in test [7], in test [8], in [9], in test [10], in test [11] and in test [12]. The result in [13], in test [14], in [15] and in [17] was inactive.
